Results on 24 molecules are retold here after PubChem BioAssay (Tox21).

Experiment [1] can be described thus: qHTS assay for small molecule agonists of the p53 signaling pathway (AID 651631; calls by dose curve; note: nearly all actives have a fitted effect of over 15% in size; note: potency is the fitted concentration of half-maximal effect). In short, it runs like this: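 Readout was fluorescence from the LiveBLAzer FRET substrate, applied for 2 h at room temperature after 16 h compound exposure at 37 °C. Cells were the p53RE-bla HCT-116 line, with beta-lactamase driven by p53 response elements.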
The nature of experiment [2]: qHTS assay for small molecules that induce genotoxicity in human embryonic kidney cells expressing luciferase-tagged ATAD5 (AID 651632). Note: nearly all actives have a fitted effect of over 15% in size. In short, it runs like this:
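Genotoxicity read-out via ATAD5-luciferase: HEK293T cells, 16 hr compound incubation at 37C, Amplite detection.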
For orientation: qHTS replaces the single test concentration by a dilution series.

A short description of experiment [3]: qHTS assay for small molecule agonists of the p53 signaling pathway - cell viability (AID 651633; calls by dose curve; note: nearly all actives have a fitted effect of over 30% in size; note: potency is the fitted concentration of half-maximal effect). In short, it runs like this:
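Viability counter-read: CellTiter-Glo luminescence (30 min, room temperature) in the same p53RE-bla plates. These plates had been exposed to compounds for 16 h at 37 C.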

The nature of experiment [4]: qHTS assay for small molecules that induce genotoxicity in human embryonic kidney cells expressing luciferase-tagged ATAD5 - cell viability (AID 651634; calls by dose curve; note: nearly all actives have a fitted effect of over 25% in size). In short, it runs like this: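 Live-cell protease activity (CellTiter-Fluor, fluorescence) indicates viability. HEK293T cells with luciferase-tagged ATAD5; 15.5 hr compound treatment at 37C.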
Experiment [5] can be described thus: qHTS assay for small molecule disruptors of the mitochondrial membrane potential - cell viability (AID 720634; calls by dose curve; note: nearly all actives have a fitted effect of over 20% in size; note: potency is the fitted concentration of half-maximal effect). The essentials:
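Human hepatoma HepG2 cells were treated for 1 hr with test chemicals, then given m-MPI dye and CellTiter-Glo. Cell viability reflects luminescence proportional to cellular ATP.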

Experiment [6] in a line: qHTS assay for small molecule disruptors of the mitochondrial membrane potential (AID 720635). Note: potency is the fitted concentration of half-maximal effect. The essentials: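 Mitochondrial membrane potential tracked with Mito-MPS dye, red aggregates (ex 540/em 590 nm) against green monomers (ex 490/em 535 nm). Compound treatment 1 hr at 37C, dye 30 min in HepG2.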
The nature of experiment [7]: qHTS assay to test for compound auto fluorescence at 590 nm (red) in HepG2 cells (AID 720674). In short, it runs like this:
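We screened compounds on adherent HepG2 cells, incubating them for an hour at 37 C in 5% CO2 before reading emission at 590 nm under 540 nm excitation; values reflect equivalence to Rose Bengal sodium fluorescence.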

The nature of experiment [8]: qHTS assay to test for compound auto fluorescence at 535 nm (green) in HepG2 cells (AID 720675).
Experiment [9] can be described thus: qHTS assay to test for compound auto fluorescence at 460 nm (blue) in HEK293 cells (AID 720678). In short, it runs like this: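 Cells were seeded and left to adhere for 4-5 hr at 37C. Compounds were then pin-transferred. After an overnight incubation at 37C under 5% CO2, intrinsic fluorescence at 405/460 nm was measured and referenced to triamterene.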
Experiment [10] is described as follows: qHTS assay to test for compound auto fluorescence at 590 nm (red) in HEK293 cells (AID 720679). In short, it runs like this:
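Each well held 2,000 HEK293 cells in medium containing 10% dialyzed FBS. Following 4-5 hr attachment at 37C, 23 nL test compound or DMSO was added; plates sat overnight, and red fluorescence (540/590nm) was recorded.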

Values joined by “and” are separate entries in the source; they are usually repeats but may differ in a detail not shown here. Equal entries are not always repeated. Results filed as inconclusive are left out. The source holds several records for some structures; these can differ, active in one and inactive in another. Active and inactive are the calls of the source. Unless noted, calls come from the whole dose curve; as a rule, active = well fitted curve in the direction sought with a large enough effect in the repeat runs; inconclusive = weak or mixed curves; inactive = no such curve, though single readings can be large; an effect the other way counts as inactive or inconclusive.

For the molecule `CN(C)CCC#N`, the Potency result in experiment [1], in experiment [2], in experiment [3], in [4], in experiment [5] and in experiment [6] was “inactive” throughout. For the same molecule, the molecule was classed as inactive in experiment [7], in [8], in experiment [9] and in experiment [10].
As to `[N-]=[N+]=CC(=O)OC[C@H](N)C(=O)O`, the Potency result in experiment [1], in experiment [2], in [3], in experiment [5] and in experiment [6] was “inactive” throughout. Besides, the molecule was classed as inactive in [7], in [8] and in experiment [9].
In the case of `CNC(=O)O/N=C/C(C)(C)S(C)(=O)=O`, the Potency entry in [1], in experiment [2], in experiment [3], in [4], in experiment [5] and in experiment [6] was “inactive” throughout. The outcome in experiment [7], in experiment [8], in [9] and in [10] was inactive.
In the case of `Cc1cc(Cl)ccc1OC(C)C(=O)O` (centres undefined), the Potency result in experiment [1], in experiment [2], in experiment [3], in experiment [4], in experiment [5] and in [6] was “inactive” each time. Also, the molecule was called inactive in experiment [7], in experiment [8], in experiment [9] and in experiment [10].
For `O=C/C=C/c1ccccc1`, the Potency result in experiment [1], in experiment [2], in experiment [3], in [4], in [5] and in experiment [6] was “inactive” throughout. Also, the result in experiment [7], in experiment [8] and in experiment [9] was inactive.
As to `Nc1ccc([As](=O)(O)O)cc1`, the Potency result in [1], in experiment [2], in [3], in experiment [4], in [5] and in experiment [6] was “inactive” throughout. The outcome in experiment [7], in experiment [8], in experiment [9] and in [10] was inactive.
Take `COC(C)(C)CCCC(C)C/C=C/C(C)=C/C(=O)OC(C)C` (centres undefined): the Potency entry in experiment [1], in experiment [2], in experiment [3], in [4] and in experiment [5] was “inactive” in each case. Also, the Potency result in experiment [6] was “inactive and 21.3 µM (active)”. The result in [7], in [8], in [9] and in experiment [10] was inactive.
As to `CCSC(=O)N1CCCCCC1`, the Potency entry in [1], in experiment [2], in [3], in experiment [4], in experiment [5] and in experiment [6] was “inactive” in each case. The result in [7], in [8] and in [9] was inactive.
Turning to `N#Cc1cccc(C#N)c1`, the Potency result in [1], in [2], in experiment [3], in experiment [4], in experiment [5] and in experiment [6] was “inactive” each time. The result in experiment [7], in experiment [8] and in [9] was inactive.
With `COP(=S)(OC)SCN1C(=O)c2ccccc2C1=O`, the Potency result in experiment [1], in experiment [2], in [3], in experiment [4], in experiment [5] and in [6] was “inactive” throughout. Besides, the call in experiment [7], in experiment [8], in experiment [9] and in experiment [10] was inactive.
Consider `CCOc1ccc(N)cc1`, for which the Potency result in [1], in experiment [2], in experiment [3], in experiment [4], in [5] and in experiment [6] was “inactive” throughout. Besides, the molecule was called inactive in experiment [7], in experiment [8], in experiment [9] and in experiment [10].
`O=C(O)CCCc1ccc(N(CCCl)CCCl)cc1`: in experiment [1], the Potency is 23.7 µM (active) and 61.4 µM (active) and 34.4 µM (active). Besides, the Potency result in experiment [2], in experiment [3], in [4], in experiment [5] and in [6] was “inactive” in each case. Besides, the outcome in [7], in [8], in experiment [9] and in [10] was inactive.
Take `C=CCN=C=S`: the Potency entry in experiment [1], in [2], in [3], in experiment [4], in experiment [5] and in experiment [6] was “inactive” in each case. For the same molecule, the molecule was called inactive in [7], in [8], in experiment [9] and in experiment [10].
For `CCCCC(CC)C(=O)Cl` (centres undefined), the Potency entry in experiment [1], in experiment [2], in experiment [3], in [4], in [5] and in experiment [6] was “inactive” each time. Also, the outcome in experiment [7], in experiment [8] and in [9] was inactive.
In the case of `Nc1ncc([N+](=O)[O-])s1`, the Potency result in experiment [1], in experiment [2], in experiment [3], in experiment [4] and in [5] was “inactive” in each case. Moreover, the molecule was called inactive in experiment [7], in [8], in [9] and in experiment [10].
As for `Cc1ccccc1N`, the Potency result in experiment [1], in [2], in experiment [3], in experiment [5] and in [6] was “inactive” each time. Also, the outcome in experiment [7], in experiment [8] and in [9] was inactive.
With `O=C(O)COc1ccccc1`, the Potency entry in experiment [1], in experiment [2], in [3], in [4], in experiment [5] and in experiment [6] was “inactive” in each case. In addition, the molecule was called inactive in experiment [7], in experiment [8], in experiment [9] and in [10].
Regarding `O=[N+]([O-])c1cc([As](=O)(O)O)ccc1O`, the Potency result in [1], in [2], in experiment [3], in [4], in experiment [5] and in [6] was “inactive” throughout. Further, the call in experiment [7], in [8], in [9] and in experiment [10] was inactive.
With `C[C@H]1C(=O)O[C@@H]2CCN3CC=C(COC(=O)[C@](C)(O)[C@]1(C)O)[C@H]23`, the Potency result in [1], in experiment [2], in [3] and in [4] was “inactive” throughout. Moreover, the call in experiment [7], in experiment [8] and in experiment [9] was inactive.
As for `CCOC(=O)CC(SP(=O)(OC)OC)C(=O)OCC` (centres undefined), the Potency entry in experiment [1], in [2], in experiment [3], in [5] and in experiment [6] was “inactive” each time. For the same molecule, the outcome in experiment [7], in experiment [8] and in experiment [9] was inactive.
On to `CSc1nnc(C(C)(C)C)c(=O)n1N`, for which the Potency entry in experiment [1], in experiment [2], in [3], in experiment [5] and in [6] was “inactive” each time. For the same molecule, the molecule was classed as inactive in experiment [7], in experiment [8] and in [9].
Take `Cc1ccc(O)c(C)c1`: the Potency entry in experiment [1], in experiment [2], in [3], in experiment [5] and in [6] was “inactive” throughout. Also, the result in [7], in [8] and in experiment [9] was inactive.
`CCOP(=S)(OCC)Oc1cc(C)nc(C(C)C)n1`: the Potency result in [1], in [2] and in experiment [4] was “inactive” in each case. Besides, the Potency entry is “inactive and 61.1 µM (active)” in experiment [3]; “inactive and 48.6 µM (active)” in experiment [5]; “inactive and 30.6 µM (active)” in [6]. Moreover, the molecule was classed as inactive in experiment [7], in [8], in experiment [9] and in experiment [10].
Take `C=C(C)C(=O)OCC(CC)CCCC` (centres undefined): the Potency entry in experiment [1], in experiment [2], in experiment [3] and in [4] was “inactive” each time. The call in experiment [7], in experiment [8] and in experiment [9] was inactive.
